KB-3-1 cytotox – KB-3-1 parental cell cytotoxicity. AID 1347075. Potency, µM (highest dose often 46.1 µM), actives largely listed as cytotoxic. 400,000 tested, 1.4% active. KB-3-1 viability, CellTiter-Glo ATP luminescence, 72 h; further: on the % scale 0 is the no-effect control and ±100 the full control effect; nearly all actives have a fitted effect of over 60% in size
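72 h, 37 °C compound treatment of KB-3-1 parental cells; CellTiter-Glo added, 10 min, luminescence read. Data corrected against DMSO-only plates and normalized before curve fitting.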
KB-V1 MDR tox – kills drug-selected multidrug resistant KB-V1 cells | 400,000 tested, 3.4% active | Potency, µM (highest dose often 46.1 µM), hits mostly cytotoxic | KB-V1 MDR cells viability, CellTiter-Glo, 72 h; further: on the % scale 0 is the no-effect control and ±100 the full control effect; nearly all actives have a fitted effect of over 60% in size
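Cytotoxicity toward P-gp-expressing KB-V1 cells was determined as loss of CellTiter-Glo luminescence after 72 h at 37 degrees C. Compounds were tested in quantitative HTS format across a concentration range, with curves fitted to normalized data.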
MCF10A rereplic – induces DNA re-replication in MCF 10a normal breast cells | MCF 10A DNA re-replication, Hoechst nuclear intensity, 48 h | Potency, µM (series often up to 46.1 µM), without a hit: at the top dose activity, positive = re-replication, hits mostly activators | 350,000 tested, 2.9% active; further: % of control where 0% means no effect; nearly all actives have a fitted effect of over 50% in size
HT1080NT lethal – kills 2HG-producing HT-1080-NT fibrosarcoma cells; HT-1080-NT fibrosarcoma viability, CellTiter-Glo ATP luminescence, 48 h; Potency, µM (doses to about 46.1 µM), inactives show at the highest dose activity, negative = less viability, actives largely listed as cytotoxic; 360,000 tested, 1.6% active; AID 686970;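 further: NT is the 2HG producing partner of a matched IDH1 knockdown line; 0% = DMSO-treated cells and -100% = media-only wells without cells; nearly all actives have a fitted effect of over 55% in size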
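Toxicity toward the 2HG-producing NT line was scored as %Activity, normalised to DMSO and no-cell wells, from CellTiter-Glo luminescence after 48 hours' treatment.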
HT1080 IDH1KD tx – toxicity to HT-1080 IDH1 knockdown cells (counter line). 360,000 tested, 2% active. Potency, µM (top dose mostly 46.1 µM), for inactives: at the highest dose activity, negative = toxicity, actives largely listed as cytotoxic. HT-1080 IDH1 knockdown viability, ATP luminescence, 48 h. AID 686971;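 further: 0% = DMSO wells and -100% = cell-free medium wells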
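IDH1KD HT-1080 cells, 750/well, RPMI + 5% FBS; compound pinned after 2 h settling; 48 h, 37 °C; CellTiter-Glo luminescence; % activity normalised to DMSO and no-cell wells; curves fitted, classed by r2 and efficacy.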
SW480 rereplic – inducers of DNA re-replication in SW480 colon cancer cells. Potency, µM (highest dose often 46.1 µM), for the others: at the highest dose re-replication activation, most hits filed as activators. SW480 DNA re-replication, Hoechst DNA content imaging, 48 h. 340,000 tested, 1.8% active; further: % of control where 0% means no effect; nearly all actives have a fitted effect of over 55% in size
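Quantitative HTS format with DMSO vehicle controls; 48 hr drug incubation at 37 C, then 40 min Hoechst staining and scanning imager measurement at 405 nm excitation.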
An asterisk follows results filed as active; i = inactive; ? = inconclusive; nt = no result shown; [ ] = remark or other dose. In the library only some 7.9% were active in any assay of this set; here they are far more common. The call rests on the fitted dose curve; in most records, active means well fitted curve in the direction sought with a large enough effect; inconclusive means small, poorly fitted or top-dose-only effect, or another doubt; inactive means no such curve, though single readings can be large; an effect the other way counts as inactive or inconclusive. Potency means the concentration at half of the fitted maximal effect.

SMILES	KB-3-1 cytotox	KB-V1 MDR tox	MCF10A rereplic	HT1080NT lethal	HT1080 IDH1KD tx	SW480 rereplic
COc1cc(NC(=O)c2ccc(NC3=NC4CS(=O)(=O)CC4S3)cc2)cc(OC)c1OC (centres undefined)	i	i	-10%	0%	5%	-14%
Cc1ccsc1C(=O)NNC(=O)c1ccccc1F	i	?	1%	-2%	-14%	0%
COc1ccc(-c2ccoc2)cc1[C@H]1[C@H]2C=CC[C@@H](C)[C@@H]2C(=O)N1Cc1ccccc1	?	i	18µM*	?	?	7%
O=C(Nc1ccccc1N1CCOCC1)c1ccccc1NS(=O)(=O)c1ccc(F)cc1	i	i	1%	-4%	2%	2%
CCc1nonc1NC(=O)c1oc2cc(C)c(C)cc2c1C	i	i	?	?	-29%	0%
COC(=O)[C@H](Cc1ccccc1)NC(=O)NC(C)CCc1ccccc1 (some centres undefined)	i	?	-5%	2%	9%	-5%
COc1ccc(C(=O)Nc2cccc(C)c2)cc1S(=O)(=O)N1CCOCC1	i	i	18µM*	23%	10%	?
CCc1nnc(NC(=O)c2ccc(COc3ccc(C)cc3)o2)s1	i	i	-1%	4%	0%	-3%
CN(Cc1ccccc1)Cc1nc2c(c(=O)n(C)c(=O)n2C)n1CCCc1ccccc1	i	16µM*	?	14%	21%	-6%
COc1cccc(NC2=Nc3cccc4cccc2c34)c1	i	13µM*	0%	6%	-11%	1%
Cc1ccccc1NC(=O)c1cccc(N2C(=O)C3C4CCC(C4)C3C2=O)c1 (centres undefined)	i	23µM*	-2%	?	-6%	2%
COc1ccc(N2CCN(Cc3nc4c(c(=O)n(C)c(=O)n4C)n3C(C)C)CC2)cc1	16µM*	i	nt	nt	nt	nt
COc1cccc(CNC(=O)COC(=O)c2ccc(-c3ccc(O)cc3)cc2)c1	i	?	nt	?	21µM*	nt
Cc1ccc(-c2cnc3c(Cl)c(C)nn3c2)cc1	?	12µM*	?	-8%	-26%	10µM*
Fc1ccc(N2CCN(C3CCC(c4ccccc4)CC3)CC2)cc1 (centres undefined)	i	i	6%	10%	5%	?
O=C(NNC1=Nc2cccc3cccc1c23)c1ccc(Br)cc1	?	i	15µM*	0%	-29%	18µM*
Cc1cc(NC(=O)c2ccc(F)c(S(=O)(=O)N3CCCCC3)c2)no1	nt	nt	3%	0%	1%	-12%
CC1(O)CC(c2ccc(Cl)cc2)=NN1C(=O)c1ccc([N+](=O)[O-])cc1 (centres undefined)	?	?	?	10µM*	16µM*	?
CC(C)(C)c1ccc(OCCOc2ccc(C(C)(C)C)cc2NC=O)c(NC=O)c1	i	?	?	?	15µM*	?
CC(CCc1ccccc1)NCc1ccc(Cl)cc1Cl (centres undefined)	i	i	?	3%	0%	-15%
O=C(CSc1nc2ccc(Nc3nc(N4CCOCC4)nc(N4CCOCC4)n3)cc2s1)Nc1ccccc1Cl	?	?	18µM*	?	-28%	?
Cc1ccc(S(=O)(=O)Nc2nc(-c3ccccc3)cs2)cc1	i	i	-1%	0%	1%	-3%
O=C1C=CC(=O)N1CCCCCCCCCCN1C(=O)C=CC1=O	?	i	?	?	?	6.5µM*
O=C(CSc1cccc[n+]1[O-])Nc1ccccc1Oc1ccccc1	i	?	-1%	8.2µM*	6.5µM*	?
O=C(Nc1ccccc1)c1cccc(Cn2cc(C(F)(F)F)ccc2=O)c1	i	i	-4%	3%	-6%	-10%
SMILES	KB-3-1 cytotox	KB-V1 MDR tox	MCF10A rereplic	HT1080NT lethal	HT1080 IDH1KD tx	SW480 rereplic
CCOC(=O)N1CCc2cc(OC)c(OC)c3c2c1cc1cc(OC)c(OC)cc13	4.1µM*	2.3µM*	15µM*	?	16µM*	18µM*
CCOC(=O)N1CCN(c2cccc(C)c2C)CC1	i	i	1%	14%	6%	-4%
O=c1[nH]c2ccccc2nc1N1CCOCC1	i	i	-4%	?	12%	-5%
Cc1ccnc(N2CCC(C(=O)NCc3ccc4c(c3)OCO4)CC2)n1	i	i	-3%	0%	2%	-6%
C[C@@H]1CCCCO[C@@H](CN(C)C(=O)c2ccccc2)[C@@H](C)CN([C@H](C)CO)C(=O)c2cc(N(C)C)ccc2O1	i	i	nt	1%	4%	nt
COc1ccc(Nc2nc(N)nc(N)c2S(=O)(=O)c2ccccc2)cc1	i	?	nt	nt	nt	nt
CCOC(=O)C1(Cc2cccc(F)c2)CCN(Cc2nc(CC)[nH]c2C)CC1	i	i	13µM*	?	-16%	5.8µM*
Cc1cccc(-c2noc(-c3ccc(N4CCN(C)CC4)c([N+](=O)[O-])c3)n2)c1	18µM*	i	nt	nt	nt	nt
COc1cc(CNCCCN2CCOCC2)cc(Br)c1OCc1ccc(Cl)cc1	?	?	13µM*	-28%	?	-3%
CC[C@H](C)[C@@H]1NC(=O)[C@H]([C@@H](C)CC)NC(=O)[C@@H](CC(C)C)NC(=O)[C@H](Cc2ccccc2)NC(=O)[C@H](Cc2ccccc2)NC(=O)[C@@H]2CCCN2C(=O)[C@@H]2CCCN2C(=O)[C@H](C(C)C)NC(=O)[C@H](CC(C)C)NC1=O	?	i	21µM*	?	?	?
CCc1ccccc1NC(=S)N(CCCN1CCN(C)CC1)Cc1cccs1	i	?	-1%	0%	0%	-8%
Cc1ccccc1/C=N/Nc1ccnc2cc(Cl)ccc12	?	16µM*	18µM*	?	?	?
c1ccc2nc(N3CCN(Cc4ccc5c(c4)OCO5)CC3)cnc2c1	i	?	?	-25%	-24%	?
Clc1cccc(CON/C=N/c2ncnc3sccc23)c1	i	?	?	-23%	-3%	-8%
CCOC(=O)CC(=O)CSc1ncnc2c1nnn2-c1ccc(F)cc1	i	i	14%	13%	4%	-1%
Cc1ccnc(NC(=O)C2CCN(S(=O)(=O)c3ccc(Cl)c(C(F)(F)F)c3)CC2)c1	i	?	20%	-5%	16%	19%
CCOC(=O)c1c(NC(=O)CSc2ncn[nH]2)sc(C(C)=O)c1C	i	i	-6%	0%	-1%	-11%
CC1=C(C(=O)Nc2ccccc2C)C(c2ccco2)n2ncnc2N1 (centres undefined)	i	i	nt	nt	nt	nt
OCC1CCN(Cc2cn(Cc3ccccc3)nc2-c2cc3ccccc3o2)CC1	i	?	4%	?	?	22%

Screening results deposited in PubChem by National Center for Advancing Translational Sciences (NCATS).
